Rows were chosen to be rich in hits. Some 1.5% of all compounds tested hit in one or more screens of this group.
S1P3 antag – S1P3 (human) receptor antagonism; CHO S1P3 NFAT-BLA reporter, FRET fluorescence, antagonist mode; 170,000 compounds, 0.27% hits; Q99500; inhibition, % at 4.98 µM;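 active = inhibition above the plate cutoff, the mean inhibition of test wells on that plate plus 3 SD, cut at about 28% in these data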;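 note: cells challenged with S1P at its EC80 of 0.8 µM; blue over green emission ratio from cleaved BLA substrate after 4 h stimulation; 0% = S1P-stimulated wells and 100% = unstimulated DMSO-only wells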
Target sequence (Q99500 whole entry, looked up): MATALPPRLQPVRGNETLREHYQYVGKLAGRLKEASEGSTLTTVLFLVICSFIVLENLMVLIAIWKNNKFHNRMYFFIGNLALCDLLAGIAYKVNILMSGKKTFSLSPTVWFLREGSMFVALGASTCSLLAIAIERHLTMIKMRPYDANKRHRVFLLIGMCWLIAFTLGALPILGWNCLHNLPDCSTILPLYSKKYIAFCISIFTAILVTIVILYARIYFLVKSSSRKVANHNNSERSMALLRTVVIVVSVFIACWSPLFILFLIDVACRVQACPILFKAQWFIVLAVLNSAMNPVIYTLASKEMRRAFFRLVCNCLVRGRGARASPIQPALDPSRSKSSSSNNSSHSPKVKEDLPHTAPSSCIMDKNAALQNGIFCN
INS promoter inh – TRM-6 insulin promoter activity inhibition; 130,000 compounds, 0.9% hits; TRM-6 cells (human fetal islet line), insulin promoter-eGFP reporter, imaging; reporter expression induced with tamoxifen; inhibition, % at 2 µM;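 active = inhibition above the mean plus 3 SD, with well images judged a real hit on visual review, cut at about 60% in these data, passing the limit was not always enough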
S1P4 antagonist – antagonists of human S1P4 receptor. inhibition, % at 4.98 µM. 220,000 compounds, 0.26% hits. AID 1510. S1P4-expressing cells, antagonist mode, reporter read-out; in the data active = inhibition above about 29%;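 note: 0% = wells stimulated with agonist and 100% = vehicle wells without agonist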
Insulin prom up – MIN6 insulin promoter up-regulation; z-score at 5 µM; MIN6 insulin promoter-GFP reporter, high-content imaging; stronger effect = higher value; 190,000 compounds, 0.3% hits;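 active = z-score above 3 at 5 µM with at least 500 cells counted in the well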
Hsp70 act – Hsp70 transcriptional activation, primary screen; HeLa Hsp70 promoter luciferase reporter, luminescence; scaled: vehicle 0, proteasome-inhibitor control 100%; activation, % at 10 µM; 200,000 compounds, 0.04% hits;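 active = activation above the mean across all tested compounds plus 3 SD, cutoff set per campaign, cut at about 5.5% in these data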;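 note: 100% = MG132 at 30 µM as the positive control and 0% = DMSO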
S1P4 ag – agonists of human S1P4 receptor | S1P4-expressing cell line, agonist reporter assay | activation, % at 4.98 µM | 220,000 compounds, 0.35% hits | AID 1509; in the data active = activation above about 11%;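 note: 0% = DMSO vehicle and 100% = reference agonist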
* hit, by the source's call; i = inactive; . = not tested or not shown; ! = a repeat was not active.

SMILES	S1P3 antag	INS promoter inh	S1P4 antagonist	Insulin prom up	Hsp70 act	S1P4 ag
CCN(CC)c1ccc(/C=C(/C#N)C(=O)NC(C)C)o1	-7	.	0	.	0	-1
Cc1c(C(=O)O)cccc1-c1ccc(/C=C2/NC(=O)N(c3ccccc3)C2=O)o1	2	.	-20	3.9*	0	0
Cc1ccccc1C(=O)N1CCc2ccccc2C1	.	-26	-1	4*	0	0
Cc1ccc(/C=C(\C#N)c2nc3ccccc3[nH]2)s1	.	96*	-19	-0.92	0	-3
CCOc1ccc(OCCn2nnc3ccccc3c2=O)cc1	-3	-29	-1	-0.35	0	3
COc1cc(CC(=O)Nc2ccc(S(=O)(=O)NC3=NCCCCC3)cc2)cc(OC)c1OC	-21	.	-18	0.17	0	-1
CCCCOc1ccc(NC(=O)CCSc2nccn2C)cc1	-15	.	5	-0.03	0	2
COc1ccc(NC(=O)c2nc3nc(C)cc(C(F)F)n3n2)cc1OC	-1	71*	-5	0.64	0	0
COc1ccc(C(=O)Nc2ccc3c4c(cccc24)CC3)cc1	.	100*	-12	1.4	0	-1
C=CC(=O)N1C/C=C\C(c2ccc(OC)cc2)N(Cc2ccc(F)cc2)C(=O)C1 (stereo not given)	.	.	.	0.49	.	.
O=C(O)C1CSC(c2ccccc2)N1C(=O)c1ccco1 (stereo not given)	.	74*	-25	-0.61	0	-1
Cc1cc(NC(=O)CSc2nc3ccsc3c(=O)n2CCCC(=O)NCCc2ccccc2)no1	-9	-64	7	0.27	0	0
CCN(CC)c1nc2ccccc2[nH]1	.	72*	0	-0.32	0	1
CC(=O)c1c(C)nc2cc(Cl)ccc2c1N	-34	96*	-4	0.68	-1	-2
CC(=O)NC(C)C(c1cccs1)N1CCN(c2ccccc2)CC1 (stereo not given)	64*	.	-13	-0.44	0	4
FC(F)(F)Oc1ccc(Nc2nc3ccccc3o2)cc1	24	31	-16	0.33	0	2
C(=N\n1cnnc1SCc1ccccc1)/c1ccco1	4	-6	-9	-0.29	0	2
COc1ccc(-c2cn(/N=C/c3ccc(Cl)cc3Cl)c(N)n2)cc1	.	-6	-9	-1	0	3
Cc1nc2c(cnn2-c2ccccc2Cl)c(=O)n1-c1ccc(C(C)C)cc1	.	.	-1	-1.3	-1	-4
CC1=NCCN1S(=O)(=O)c1cc([N+](=O)[O-])ccc1Cl	-7	-5	9	.	0	2
O=C1c2oc3ccccc3c(=O)c2C(c2cccc(Br)c2)N1Cc1ccco1 (stereo not given)	12	45	-2	-0.32	-1	-1
CCn1c(CNc2ccccc2Cl)nnc1SCC(=O)NCc1ccccc1	70*	-200	4	-0.01	0	1
COC(=O)c1ccc(COc2ccc3c(C)c(C)c(=O)oc3c2)o1	-5	.	-1	3.5*	0	0
Cc1ccc(NC(=O)CC(O)(C(F)(F)F)C(F)(F)F)cc1	.	77*	7	-0.26	0	0
c1ccc2[nH]c(-c3ccnc4ccccc34)nc2c1	7	86*!	-11	0.24	0	1
SMILES	S1P3 antag	INS promoter inh	S1P4 antagonist	Insulin prom up	Hsp70 act	S1P4 ag
Brc1ccc(C=Nc2ccc(Nc3ccccc3)cc2)s1	-1	27	12	2	0	1
COC(=O)/C(C#N)=C1/C=Cc2ccccc2N1C	.	81*	-13	.	0	0
CCN1CCN(c2cc(=O)n(Cc3ccc(F)cc3)c(=O)[nH]2)CC1	-17	78*	4	-0.42	0	0
Cc1snnc1C(=O)NC(=S)Nc1ccccc1	-1	.	-2	-0.73	.	2
COc1ccc(NS(=O)(=O)c2ccc(N/N=C(\C)c3ccncc3)c([N+](=O)[O-])c2)cc1	9	-3	-1	-0.96	0	2
O=C(Cn1ncn2c(cc3ccccc32)c1=O)NCc1ccco1	-8	.	-25	3.8*	0	1
C1=C(c2ccccc2)Nc2nnnn2C1	-11	23	-13	3.1*	0	0
Fc1ccc(C2NCCn3cccc32)cc1 (stereo not given)	.	22	-4	3.9*	0	-1
COCc1cc(C)nc(Nc2ccccc2C)c1C#N	5	-408	-7	3.3*	0	3
Clc1nc(-c2n[nH]nc2Cl)n[nH]1	.	-87	-8	0.74	0	0
COc1ccc(CCN2C(=O)NC(NS(=O)(=O)c3ccc(NC(C)=O)cc3)(C(F)(F)F)C2=O)cc1OC (stereo not given)	0	.	-13	0.43	0	-1
Cc1ccc(C(=O)NC2CCN(CC(=O)Nc3cccc([N+](=O)[O-])c3)CC2)cc1	2	-18	12	.	0	1
Cc1cc(C)c(C(=O)Nc2ccccc2)c(CC(C)(C)C(=O)O)c1	5	.	4	0.65	.	-1
O=C(Nc1ccccc1)C1=C(c2ccccc2)S(=O)(=O)CCS1(=O)=O	-3	-257	32*	.	0	2
CCN(C=NC1=NN(c2cccc(C(F)(F)F)c2)CC1)CC	1	62*	7	-0.47	0	-2
CCOC(=O)N1N=C(c2ccccc2)CC1(O)C(C)(F)F (stereo not given)	-16	74*	1	0.23	0	0
Cn1cc(Br)c(-c2cccc(N3C(=O)CCCC3=O)c2)n1	-12	.	5	.	.	-1
COc1ccccc1Nc1nc(Cl)c(C=O)s1	-6	.	-9	3.2*	0	1
COc1ccc(CCNC(=O)CSc2ccccn2)cc1	-9	-24	-3	-0.09	0	-1
CCN(CC)c1ccc2cc(C(N)=O)c(=O)oc2c1	.	-47	-19	.	0	10
CCCn1c(SCC(=O)Nc2nc(C)cs2)nnc1-c1cccnc1	-19	75*	-10	.	0	-1
Cc1noc(C)c1C(=O)NC(C)C1CCCO1 (stereo not given)	-5	89*	-13	0.16	0	0
NC(=O)Nc1ccc(C(=O)OCC(=O)Nc2cccc(S(=O)(=O)NC3=NCCCCC3)c2)cc1	4	.	0	1.4	.	2
CCC(=O)OCC(=O)c1c(N)n(Cc2ccccc2)c(=O)n(C)c1=O	-3	-36	-7	3.3*	0	1
